Measurements reported in PubChem BioAssay (NCI).
This is part of a sample that, as a whole, favours compounds with a hit. Of some 83,000 tested, about 20% had one in any assay.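 Single-dose data. Exposure time 48 hours. Values below 10 considered active.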 Calls of active or inactive are those of the source.

Legend:
Assay in all cases: NCI-60 one-dose screen, 48 h (100 = growth as untreated, 0 = no growth, -100 = all killed)
Conditions in all cases: 10 µM unless noted
HCT-15 colon = test system: HCT-15 colon
HT29 colon = test system: HT29 colon
SNB-75 CNS = test system: SNB-75 CNS
SNB-19 CNS = test system: SNB-19 CNS
U251 CNS = test system: U251 CNS
PC-3 prostate = test system: PC-3 prostate
SK-MEL-5 melanoma = test system: SK-MEL-5 melanoma
UACC-62 melanoma = test system: UACC-62 melanoma
LOX IMVI melanoma = test system: LOX IMVI melanoma
SK-MEL-28 melanoma = test system: SK-MEL-28 melanoma
SK-MEL-2 melanoma = test system: SK-MEL-2 melanoma
EKVX NSCLC = test system: EKVX NSCLC
SN12C renal = test system: SN12C renal
UO-31 renal = test system: UO-31 renal
TK-10 renal = test system: TK-10 renal
A498 renal = test system: A498 renal
CCRF-CEM leukemia = test system: CCRF-CEM leukemia
MOLT-4 leukemia = test system: MOLT-4 leukemia

Measured: growth

CC(=O)Oc1ccc(C(OC(C)=O)OC(C)=O)cc1
inactive: HCT-15 colon 102% | HT29 colon 99.8% | SNB-75 CNS 106% | SNB-19 CNS 104% | U251 CNS 106% | PC-3 prostate 104% | SK-MEL-5 melanoma 105% | UACC-62 melanoma 101% | LOX IMVI melanoma 99.2% | SK-MEL-28 melanoma 107% | SK-MEL-2 melanoma 104% | EKVX NSCLC 94.1% | SN12C renal 102% | UO-31 renal 89.8% | TK-10 renal 98.8% | A498 renal 92.3% | CCRF-CEM leukemia 94.5% | MOLT-4 leukemia 91.1%

CCN(CC)CCNc1ccc([N+](=O)[O-])c2sc3cc(Cl)ccc3c(=O)c12
active: SNB-75 CNS 1.48% | SK-MEL-28 melanoma -47.5% | SN12C renal -19.3% | UO-31 renal -79.5%
inactive: HCT-15 colon 48.5% | HT29 colon 34.7% | SNB-19 CNS 42.2% | U251 CNS 40.4% | PC-3 prostate 48.5% | SK-MEL-5 melanoma 61.7% | UACC-62 melanoma 30.9% | LOX IMVI melanoma 19.1% | SK-MEL-2 melanoma 82.1% | EKVX NSCLC 78.9% | TK-10 renal 66.9% | A498 renal 73.5% | CCRF-CEM leukemia 12.9% | MOLT-4 leukemia 29%

COc1ccc(Cl)cc1NC(=O)c1cc2c(n1C)-c1nc(NC(=O)C(C)(C)C)sc1CC2
inactive: HCT-15 colon 89.4% | HT29 colon 79.2% | SNB-75 CNS 83.1% | SNB-19 CNS 106% | U251 CNS 88.4% | PC-3 prostate 71.7% | SK-MEL-5 melanoma 79.7% | UACC-62 melanoma 87.7% | LOX IMVI melanoma 93.9% | SK-MEL-28 melanoma 92.4% | SK-MEL-2 melanoma 79.7% | EKVX NSCLC 76.2% | SN12C renal 107% | UO-31 renal 53.5% | TK-10 renal 98% | A498 renal 94% | CCRF-CEM leukemia 98.5% | MOLT-4 leukemia 72.5%

O=C(O)c1ccc(-n2cc(/C=N/Nc3ccc(F)cc3)c(-c3cccc(C(F)(F)F)c3)n2)cc1
inactive: HCT-15 colon 53.6% | HT29 colon 86.8% | SNB-75 CNS 88.4% | SNB-19 CNS 91.3% | U251 CNS 84.9% | PC-3 prostate 62.6% | SK-MEL-5 melanoma 87.6% | UACC-62 melanoma 24.1% | LOX IMVI melanoma 42.8% | SK-MEL-28 melanoma 96.1% | SK-MEL-2 melanoma 70.1% | EKVX NSCLC 70.8% | SN12C renal 86.9% | UO-31 renal 45.6% | TK-10 renal 91.9% | A498 renal 69% | CCRF-CEM leukemia 33.7% | MOLT-4 leukemia 36.5%

CCOC(=O)c1noc2c1CCc1cn(Cc3cc(OC)cc(OC)c3)cc1-2
inactive: HCT-15 colon 96.4% | HT29 colon 75.4% | SNB-75 CNS 95.8% | SNB-19 CNS 113% | U251 CNS 110% | PC-3 prostate 92.8% | SK-MEL-5 melanoma 101% | UACC-62 melanoma 103% | LOX IMVI melanoma 95.5% | SK-MEL-28 melanoma 105% | SK-MEL-2 melanoma 92.1% | EKVX NSCLC 98.1% | SN12C renal 107% | UO-31 renal 84% | TK-10 renal 81.7% | A498 renal 107% | CCRF-CEM leukemia 102% | MOLT-4 leukemia 79.5%

COC(=O)/C=C/C(=O)c1cc(C)cc(C)c1O
inactive: HCT-15 colon 100% | HT29 colon 99.7% | SNB-75 CNS 103% | SNB-19 CNS 108% | U251 CNS 108% | PC-3 prostate 102% | SK-MEL-5 melanoma 104% | UACC-62 melanoma 106% | LOX IMVI melanoma 98.1% | SK-MEL-28 melanoma 102% | SK-MEL-2 melanoma 99.2% | EKVX NSCLC 95.9% | SN12C renal 109% | UO-31 renal 88% | TK-10 renal 96.9% | A498 renal 105% | CCRF-CEM leukemia 90.3% | MOLT-4 leukemia 89.8%

O=C(CSc1nnc(-c2ccc(Cl)cc2)o1)Nc1ccc(C(=O)/C=C/c2ccccc2)cc1
inactive: HCT-15 colon 96.7% | HT29 colon 98% | SNB-75 CNS 90.4% | SNB-19 CNS 86.9% | U251 CNS 99.3% | PC-3 prostate 99.4% | SK-MEL-5 melanoma 98% | UACC-62 melanoma 85.6% | LOX IMVI melanoma 85.3% | SK-MEL-28 melanoma 105% | SK-MEL-2 melanoma 92.9% | EKVX NSCLC 98% | SN12C renal 95.5% | UO-31 renal 80.1% | TK-10 renal 93.7% | A498 renal 95.7% | CCRF-CEM leukemia 86.1% | MOLT-4 leukemia 93.1%

COc1ccc(-c2nnc(SCC(=O)Nc3ccc(C(=O)/C=C/c4ccc(Cl)cc4)cc3)o2)cc1OC
inactive: HCT-15 colon 81.3% | HT29 colon 89.8% | SNB-75 CNS 71.4% | SNB-19 CNS 84.6% | U251 CNS 88.5% | PC-3 prostate 84.6% | SK-MEL-5 melanoma 56.7% | UACC-62 melanoma 62.7% | LOX IMVI melanoma 79% | SK-MEL-28 melanoma 82.2% | SK-MEL-2 melanoma 72% | EKVX NSCLC 80.2% | SN12C renal 47.8% | UO-31 renal 72.3% | TK-10 renal 52.8% | A498 renal 88.7% | CCRF-CEM leukemia 65.1% | MOLT-4 leukemia 41.1%

O=C(CSc1nnc(-c2ccccc2)o1)Nc1ccc(C(=O)/C=C/c2ccccc2)cc1
inactive: HCT-15 colon 25.8% | HT29 colon 32.4% | SNB-75 CNS 33.5% | SNB-19 CNS 64.9% | U251 CNS 44.1% | PC-3 prostate 77% | SK-MEL-5 melanoma 78.9% | UACC-62 melanoma 82.3% | LOX IMVI melanoma 24.4% | SK-MEL-28 melanoma 97% | SK-MEL-2 melanoma 99.2% | EKVX NSCLC 79.7% | SN12C renal 81.7% | UO-31 renal 55.7% | TK-10 renal 91% | A498 renal 83.8% | CCRF-CEM leukemia 55.5% | MOLT-4 leukemia 59%

O=C(Nc1cccc([N+](=O)[O-])c1)Nc1cccc([N+](=O)[O-])c1
inactive: HCT-15 colon 24.6% | HT29 colon 40.9% | SNB-75 CNS 107% | SNB-19 CNS 52% | U251 CNS 50.8% | PC-3 prostate 12.7% | SK-MEL-5 melanoma 55% | UACC-62 melanoma 29.9% | LOX IMVI melanoma 51.3% | SK-MEL-28 melanoma 60.3% | SK-MEL-2 melanoma 53.9% | EKVX NSCLC 50.4% | SN12C renal 70.3% | UO-31 renal 46.6% | TK-10 renal 39% | A498 renal 33.1%
active: MOLT-4 leukemia 9.18%

COc1ccc2c(c1)OC(N)=C(C#N)C2c1ccc(F)c(F)c1 (centres undefined)
inactive: HCT-15 colon 29.6% | SNB-19 CNS 28.7% | U251 CNS 31% | PC-3 prostate 24.2% | SK-MEL-5 melanoma 24.2% | UACC-62 melanoma 38.1% | LOX IMVI melanoma 54.2% | SK-MEL-28 melanoma 68.2% | SK-MEL-2 melanoma 32.9% | EKVX NSCLC 49.2% | SN12C renal 54.7% | UO-31 renal 52.8% | TK-10 renal 70.5% | CCRF-CEM leukemia 14.9% | MOLT-4 leukemia 28.2%
active: HT29 colon 3.2% | SNB-75 CNS 9.47% | A498 renal 9.88%

COc1cc(Br)c(-c2nc(-c3ccccc3)c(-c3ccccc3)n2Cc2ccccc2)cc1OC
inactive: HCT-15 colon 47.4% | HT29 colon 32.3% | SNB-75 CNS 86.7% | SNB-19 CNS 67.2% | U251 CNS 64.1% | PC-3 prostate 29.7% | SK-MEL-5 melanoma 54% | UACC-62 melanoma 53.1% | LOX IMVI melanoma 61.3% | SK-MEL-28 melanoma 91.1% | SK-MEL-2 melanoma 44.8% | EKVX NSCLC 47.9% | SN12C renal 66.5% | UO-31 renal 30.4% | TK-10 renal 62.3% | A498 renal 73.8% | CCRF-CEM leukemia 54.3% | MOLT-4 leukemia 23.4%

NC(=S)NNC1CCCCC1
inactive: HCT-15 colon 99.7% | HT29 colon 94.4% | SNB-75 CNS 91.5% | SNB-19 CNS 101% | U251 CNS 93.6% | PC-3 prostate 87.7% | SK-MEL-5 melanoma 95.1% | UACC-62 melanoma 95.7% | LOX IMVI melanoma 97.6% | SK-MEL-28 melanoma 111% | SK-MEL-2 melanoma 97.3% | EKVX NSCLC 89.9% | SN12C renal 95.7% | UO-31 renal 72.6% | TK-10 renal 97.2% | A498 renal 100% | MOLT-4 leukemia 70.9%

FC(F)(F)c1cccc([Si](F)(c2cccc(C(F)(F)F)c2)c2cccc(C(F)(F)F)c2)c1
inactive: HCT-15 colon 72.1% | HT29 colon 59.3% | SNB-75 CNS 80.4% | SNB-19 CNS 77.7% | U251 CNS 72.1% | PC-3 prostate 24.2% | SK-MEL-5 melanoma 84.2% | UACC-62 melanoma 68.4% | LOX IMVI melanoma 72.9% | SK-MEL-28 melanoma 85.8% | SK-MEL-2 melanoma 87.6% | EKVX NSCLC 66.1% | SN12C renal 74% | UO-31 renal 49% | TK-10 renal 73.9% | A498 renal 90.4% | CCRF-CEM leukemia 65.5% | MOLT-4 leukemia 61.6%

CC(C)(CCN=C(N)Nc1ccccn1)c1ccc(C(F)(F)F)cc1
active: HCT-15 colon 9.42% | HT29 colon -14.8% | U251 CNS -17% | SK-MEL-5 melanoma -91.4% | UACC-62 melanoma -2.3% | LOX IMVI melanoma 5.15% | SK-MEL-28 melanoma -30.9% | MOLT-4 leukemia -15.6%
inactive: SNB-75 CNS 48.3% | SNB-19 CNS 37.2% | PC-3 prostate 19.7% | SK-MEL-2 melanoma 38.5% | EKVX NSCLC 21.6% | SN12C renal 23.9% | UO-31 renal 14.4% | TK-10 renal 37% | A498 renal 57.2%

CC(C)C(=O)Nc1nc2c(s1)CCCc1ccn(S(=O)(=O)c3ccccc3)c1-2
inactive: HCT-15 colon 94% | HT29 colon 83.7% | SNB-75 CNS 89.4% | SNB-19 CNS 110% | U251 CNS 102% | PC-3 prostate 85.3% | SK-MEL-5 melanoma 93.3% | UACC-62 melanoma 87% | LOX IMVI melanoma 96.9% | SK-MEL-28 melanoma 106% | SK-MEL-2 melanoma 83.7% | EKVX NSCLC 88.2% | SN12C renal 105% | UO-31 renal 77.1% | TK-10 renal 83.6% | A498 renal 110% | CCRF-CEM leukemia 87.2% | MOLT-4 leukemia 78%

CNCCCOc1c(Br)cc(CCNC(=O)/C(Cc2ccc(OC)c(Br)c2)=N/O)cc1Br
inactive: HCT-15 colon 22.9% | SNB-75 CNS 50.6% | SNB-19 CNS 50.3% | U251 CNS 27.5% | PC-3 prostate 34.5% | SK-MEL-5 melanoma 38.9% | SK-MEL-2 melanoma 40% | EKVX NSCLC 65.5% | SN12C renal 57.6% | UO-31 renal 41.7% | TK-10 renal 74.1% | A498 renal 39.4% | MOLT-4 leukemia 10.3%
active: HT29 colon 5.72% | UACC-62 melanoma 9.73% | LOX IMVI melanoma -35.4% | SK-MEL-28 melanoma -21.7%

CC(Cl)(CCl)CS(=O)(=O)c1ccc(Cl)cc1 (centres undefined)
inactive: HCT-15 colon 105% | HT29 colon 103% | SNB-75 CNS 103% | SNB-19 CNS 101% | U251 CNS 94.4% | PC-3 prostate 97.7% | SK-MEL-5 melanoma 100% | UACC-62 melanoma 99.8% | LOX IMVI melanoma 101% | SK-MEL-28 melanoma 117% | SK-MEL-2 melanoma 99.1% | EKVX NSCLC 103% | SN12C renal 105% | UO-31 renal 92.8% | TK-10 renal 93.2% | A498 renal 77.2% | MOLT-4 leukemia 101%
